Screening results from PubChem BioAssay.
An excerpt weighted towards active compounds, which were near 21% of everything screened.
SARS PLP yeast – blocks SARS-CoV papain-like protease in a yeast assay. S. cerevisiae expressing SARS-CoV PLpro, growth rescue. Potency, µM (titrated, usually from 32.9 µM), without a hit: top-dose activity, positive = growth rescue, most hits filed as activators. actives 0.19% (n = 330,000); calls by dose curve; further: potency means the concentration at half of the fitted maximal effect; 0% is about no effect; nearly all actives have a fitted effect of over 55% in size
CHX counter – counter-screen for Shiga toxin inhibitors: cycloheximide protein synthesis inhibition. cell reporter, cycloheximide protein synthesis inhibition counterscreen. actives 12% (n = 300,000). max response, %. AID 2314; in the data active means max response mostly above about 13%, no sharp cut-off; inactive means mostly below about 14%; further: read at 38.3 µM for the half of the compounds with a filed dose; 0% is about no effect
Shiga toxin inh – inhibitors of Shiga toxin in Vero cells | Vero cells, Shiga toxin protein synthesis inhibition reporter | inhibition, % at 38.7 µM | actives 9.2% (n = 290,000) | AID 2315; in the data active means inhibition mostly above about 28%, no sharp cut-off; inactive means mostly below about 43%; further: 0% is about no effect
Pf growth 96h – inhibits malaria parasite growth, 96 h. Potency, µM (titrated, usually from 28.7 µM), without a hit: at the top dose activity change, negative = inhibition, most hits filed as inhibitors. actives 6.9% (n = 320,000). AID 504834. P. falciparum luciferase reporter growth, 96 h; further: potency means the concentration at half of the fitted maximal effect; on the % scale 0 is the no-effect control and ±100 the full control effect
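Cell-based qHTS: luciferase-tagged P. falciparum in erythrocytes (2% hematocrit, 0.05% parasitemia final) incubated with compounds for 96 hours, 37 C, 5% CO2; luciferase detection reagent then added and luminescence measured.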
Pf growth 48h – inhibits P. falciparum growth in the first generation, 48 h | Potency, µM (doses to about 28.7 µM), without a hit: at the top dose activity change, negative = inhibition, hits mostly inhibitors | actives 5.9% (n = 310,000) | AID 504832 | P. falciparum luciferase growth in erythrocytes, 48 h; further: potency means the concentration at half of the fitted maximal effect; on the % scale 0 is the no-effect control and ±100 the full control effect
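Luminescence readout; reporter = integrated firefly luciferase in P. falciparum. RBC culture at 2% hematocrit, 0.1% parasitemia final, 37 C/5% CO2; decreased signal taken as growth inhibition.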
NS1 inh – influenza NS1 inhibition; actives 0.4% (n = 270,000); Potency, µM (titrated, usually from 46.1 µM), for inactives: at the highest dose activity, positive = more growth; calls by dose curve; further: potency means the concentration at half of the fitted maximal effect; actives are rising curves; nearly all actives have a fitted effect of over 50% in size
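OD600 was taken as the measure of yeast growth restored by compound in an NS1-expressing S. cerevisiae strain. Cells had been washed out of glucose medium and diluted 1:100 into galactose -URA medium, pH 6.0.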
* marks the source's active call; other numbers are inactive results; ? = inconclusive; . = not tested or not shown; [ ] = dose if it differs, or a comment. Unless noted, the call rests on the fitted dose curve; in most records, active means well fitted inhibition curve with a large enough effect; inconclusive means small, poorly fitted or top-dose-only effect, or another doubt; inactive means no such curve, though single readings can be large or run the other way.

SMILES	SARS PLP yeast	CHX counter	Shiga toxin inh	Pf growth 96h	Pf growth 48h	NS1 inh
CCCC(=O)Nc1nc2ccc(NC(=O)c3ccc(Br)o3)cc2s1	1%	8	44	26%	?	?
CCOc1cc(C(=O)Nc2ccc3c(c2)OCO3)ccc1OC(F)F	-15%	23*	52	9.3µM*	46%	-31%
COc1ccccc1/C=C1/SC(=S)N(CCC(=O)Nc2cccnc2)C1=O	?	36*	10*	?	16%	9%
CSc1nc2ccc(NC(=O)c3ccco3)cc2s1	-70%	35*	57*	?	?	-4%
CC1CCCC(=C\c2ccccc2)/C1=N/O (stereo not drawn)	-18%	-1	5	25%	-13%	-18%
Cc1n[nH]c(=O)n1-c1ccc(OC(F)(F)F)cc1	0%	1	-4	72%	?	.
CN(C(=O)CCc1nc2ccccc2s1)c1ccccc1	-17%	21*	1	24%	22%	-7%
CN1C(=O)c2ccccc2Sc2ccc(NC(=O)NC3CC3)cc21	?	-4	-17	-2%	?	-7%
CN1/C(=C\C(=O)Nc2ccc(F)cc2)C(C)(C)c2ccccc21	-75%	1	33	?	5.2µM*	-24%
COc1ccc(C)cc1NC(=O)C1CC(=O)OC12CCCCC2 (stereo not drawn)	-2%	-4	-6	?	.	?
Cc1ccc(C(=O)NCC(=O)N2CCC(Cc3ccccc3)CC2)cc1	2%	-3	21	?	30%	-50%
CCS(=O)(=O)Nc1ccc(C2=NN(S(C)(=O)=O)C(c3cccs3)C2)cc1 (stereo not drawn)	-1%	21*	43	38%	5%	.
O=C(NC1(C(F)(F)F)Oc2ccc(Cl)cc2O1)N1CCC2(CC1)OCCO2 (stereo not drawn)	7%	-2	-6	1.9µM*	.	-8%
Cc1ccccc1-c1nnc(SCc2ccccc2)o1	-17%	32*	84*	48%	130%	-60%
Cc1cc(C)cc(-n2ncc3c2CCCC3NC(=O)c2cc(C)n(C)n2)c1 (stereo not drawn)	-12%	22*	36*	2%	-20%	-23%
CCn1ccc(=N)cc1	-2%	3	16	12µM*	?	?
CC(C)CCNC(=O)c1ccc(NC(=O)C2=CSCCO2)cc1	2%	24*	59*	7%	15%	8%
CSc1n[nH]c(NCc2ccc(C)cc2)n1	-8%	40*	72*	214%	247%	5%
CC1CCC2(CC1)NC(=O)N(Cc1cc(=O)n3ccsc3n1)C2=O (stereo not drawn)	0%	-3	-1	-3%	40%	0%
COC(=O)C1=C(C)NC(=O)/C1=C\c1cc(C)n(-c2ccccc2)c1C	0%	35*	102*	?	0%	.
O=Cc1ccc(N2Cc3ccccc3C2)cc1	-7%	18*	57*	?	18%	-65%
CCN(CC(=O)Nc1ccc(NC(C)=O)cc1)C(=O)c1cccc(S(=O)(=O)N2CCc3ccccc3C2)c1	12%	.	.	?	-1%	.
COC(=O)c1ccc(C2NCCc3cc(OC)c(OC)cc32)cc1 (stereo not drawn)	2%	-1	-1	71%	?	-1%
COC(=O)c1ccccc1NC(=O)Cn1cnc2ccc(S(=O)(=O)N3CCC(C)CC3)cc2c1=O	4%	-3	-3	?	3%	10%
Cc1ccc(C)c(S(=O)(=O)N2CCN(Cc3cc4c(cc3O)OCO4)CC2)c1	4%	.	.	-23%	?	.
SMILES	SARS PLP yeast	CHX counter	Shiga toxin inh	Pf growth 96h	Pf growth 48h	NS1 inh
N=C1c2ccccc2CN1c1ccc(N2CCOCC2)c(S(=O)(=O)Nc2ccc(Cl)cc2)c1	2%	-2	-19	9.3µM*	?	5%
Cc1ccc(C)c(Cn2nc(-c3cc(C)ccc3C)ccc2=O)c1	-11%	0	-5	-11%	0%	-8%
O=C(c1nnc(-c2ccccc2)o1)C1CC1	2%	37*	97*	34%	8%	.
COc1ccc(NC(=O)CCCCCn2nnc3ccccc3c2=O)cc1OC	1%	0	-4	-20%	-3%[0.00184 µM]	-1%
COc1ccc(-c2nnc3n2N=C(c2ccccc2OC)CS3)c(OC)c1	.	-2	-10	.	.	.
O=C(Nc1ccc2c(c1)CCC2)Nc1ccc(F)cc1F	-2%	67*	74*	?	120%	-3%
CCN1/C(=C\C=C(C(C)=O)C(C)=O)Sc2ccccc21	1%	19*	16	-10%	0%	.
CC(=C\C(=O)O)/C(=C\c1cccc2ccccc12)C(=O)O	3%	25*	83*	11%	?	-92%
CCC1(C)Cc2ccccc2-c2nc(NCCCO)[nH]c(=O)c21 (stereo not drawn)	0%	-2	-10	33%	7%	-4%
CC(=O)c1cccc(NC(=O)CCOc2ccccc2)c1	-1%	25*	51*	3%	34%	-10%
Clc1ccc(-c2c[n+](Cc3ccc(Cl)c(Cl)c3)c3n2CCC3)cc1	-2%	-2	-8	?	?	2%
COc1cccc(CN2CCN(Cc3ccc(OC)c(OC)c3)CC2CCO)c1 (stereo not drawn)	0%	1	-7	9.3µM*	-5%	0%
CCN(CC)c1ccc(CNc2ccc3c(c2)ncn3CC)cc1	2%	12	17	-19%	9%	3%
CS(=O)(=O)Cc1cc(N2CCCC2)nc(-c2ccccc2)n1	-1%	1	-6	-24%	18%	.
COCCn1c(SCc2ccc(F)cc2)nc2c1c(=O)[nH]c(=O)n2C	5%	-2	-10	13µM*	-13%	17%
COCCNC(=S)N1CCN(c2nc(-c3ccc(F)cc3)cs2)CC1	-1%	12*	19	?	-17%	20%
O=C(CSc1ccc(Cl)cc1)N/N=C/c1cccnc1	-5%	-2	-5	?	?	.
COCCNC(=O)C(c1ccc(Cl)cc1)N(Cc1ccco1)C(=O)CCC(=O)Nc1ccccn1 (stereo not drawn)	4%	-3	-11	13µM*	0%	-13%
CCOC(=O)c1oc2ccccc2c1NC(=O)c1cccc(OC)c1	-13%	16	-23	73%	?	-51%
COc1ccc([C@H]2CC(=O)C=C(c3cccc(Cl)c3)C2)cc1OC	1%	.	.	?	?	.
Cc1cccc(NC(=O)c2ccccc2C(=O)O)c1	5%	9	0	.	12%	-10%
CN1CCN(c2ccc(NC(=O)c3ccc(-c4ccccc4F)o3)cc2)CC1	-3%	.	.	?	-56%	.
